In PubChem BioAssay (NCI):
This is part of a sample that, as a whole, favours compounds with a hit. Of some 83,000 tested, about 20% had one in any assay.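 Values shown are percent growth following 48 h exposure of cells in 96-well plates to a single concentration of compound; below 10 was considered active.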 A number with no mark means an inactive call. Activity calls are given as the source filed them.

Tested on: SNB-19 CNS
Assay: NCI-60 one-dose screen, 48 h (100 = growth as untreated, 0 = no growth, -100 = all killed)
Conditions: 10 µM unless noted

| Compound | growth |
| --- | --- |
| CC1=C(CNO)C2=C(C)C3(CC3)[C@@](C)(O)C(=O)C2=C1 | 4.3% (active) |
| COc1ccc(O)c(CNC(=O)CN2CCCC2=O)c1 | 103% |
| CN1CCCCC1C(C)(O)c1ccccc1 (configuration not stated) | 107% |
| COC(=O)CC[C@H](Cc1ccccc1)NC(=O)c1csc([C@@H](C[C@H](C(C)C)N(C)C(=O)[C@@H](NC(=O)[C@H]2CCCCN2C)C(C)C)OC(C)=O)n1 | 44.2% |
| COc1ccc(N(CC(=O)NCCC[Te]c2ccccc2)C(=O)CNC(=O)OC(C)(C)C)cc1 | 33% |
| COC(=O)[C@@H](C)C[C@H](Cc1ccccc1)NC(=O)c1csc([C@@H](C[C@H](C(C)C)N(C)C(=O)[C@@H](NC(=O)[C@H]2CCCCN2C)C(C)C)OC(C)=O)n1 | 65.6% |
| COC1OC(CO)C(O)C(O)[CH]1[Hg][O]C(C)=O (configuration not stated) | 94.4% |
| CC12CC=CCC1CCC1C2CCC2(C)C(c3ccc(=O)oc3)CCC12O (configuration not stated) | -98.3% (active) |
| O=C1C2CC=CCC2C(=O)N1SC(Cl)(Cl)Cl (configuration not stated) | 91.5% |
| CCOC(=O)[C@@H](C)C[C@H](Cc1ccccc1)NC(=O)c1nc([C@@H](C[C@H](C(C)C)N(C)C(=O)[C@@H](NC(=O)[C@H]2CCCCN2C)C(C)C)OC(C)=O)sc1CCOCc1ccccc1 | 4.69% (active) |
| COP(=S)(N1CC1)N1CC1 | 112% |
| COC(=O)[C@@H](C)C[C@H](Cc1ccccc1)NC(=O)c1nc([C@@H](C[C@H](C(C)C)N(C)C(=O)[C@@H](NC(=O)[C@H]2CCCCN2C)C(C)C)OC(C)=O)sc1C(C)C | 27.7% |
| COC(=O)[C@@]1(O)C[C@H]2O[C@]1(C)n1c3ccccc3c3c4c(c5c6ccccc6n2c5c31)C(=O)NC4 | -27.9% (active) |
| N/C(=N\N=C\c1ccc(-c2ccccc2)cc1)N[N+](=O)[O-] | 55.3% |
| COc1ccc([As]=[As]c2ccc(OC)c(NCS(=O)(=O)O)c2)cc1NCS(=O)(=O)O (configuration not stated) | 0.15% (active) |
| C1CCC([PH+](C2CCCCC2)C2CCCCC2[PH+](C2CCCCC2)C2CCCCC2)CC1.O=C(C1[CH-]CCCC1)C1CCCC[N-]1.[Au] (configuration not stated) | -95.2% (active) |
| O=P1(NCCCl)OCCCN1CCCl (configuration not stated) | 111% |
| O=C([O][Hg][c]1ccccc1)c1ccccc1 | 56.8% |
| CC(CO)NC1CCCCC1 (configuration not stated) | 102% |

| Compound | growth |
| --- | --- |
| C[C@@]12CC=C3c4nc(Nc5cccc(O)c5)sc4CC[C@]3(C)[C@H]1CC[C@]1(C)C(=O)CC[C@@H]21 | 57.9% |
| COC(=O)[C@@H](C)C[C@H](Cc1ccccc1)NC(=O)c1csc([C@@H](C[C@H](C(C)C)N(C)C(=O)[C@@H](NC(=O)[C@H]2CCCCN2C)c2ccc(F)cc2)OC(C)=O)n1 | 74.8% |
| OCCCCCNC1CCCCC1 | 112% |
| COc1cc(/C=C/[N+](=O)[O-])c([N+](=O)[O-])cc1OC | 96.3% |
| NC(CCl)CCl | 105% |
| O=[N+]([O-])CC(c1ccccc1Cl)c1c(-c2ccccc2)[nH]c2ccccc12 (configuration not stated) | 45.4% |
| C#Cc1ccc2c(c1)C(c1ccccc1)=NCC(=O)N2C | 46.6% |
| CN(C)C(=O)Oc1ccccc1 | 115% |
| OCCNC(Cc1ccccc1)c1ccc2c(c1)OCO2 (configuration not stated) | 106% |
| Nc1ccc2c(c1)Cc1cc(Br)ccc1-2 | 101% |
| C#Cc1ccc2c(c1)C(c1ccccc1F)=NCC(=O)N2C | 49% |
| O=C([O][Hg][CH2]C1OCCOC1[CH2][Hg][O]C(=O)c1ccccc1)c1ccccc1 (configuration not stated) | 105% |
| C[C@@H]1O[C@@H](O[C@H]2C[C@@H](O)[C@]3(CO)C4C(CC[C@]3(O)C2)[C@@]2(O)CC[C@H](C3=CC(=O)OC3)[C@@]2(C)C[C@H]4O)[C@H](O)[C@H](O)[C@H]1O (some centres not stated) | -94.6% (active) |
| CC1=C(CN)C2=C(C)C3(CC3)[C@@](C)(O)C(=O)C2=C1 | 83.2% |
| COC(C(=O)[C@@H](O)[C@@H](C)O)[C@@H]1Cc2cc3cc(O[C@H]4C[C@@H](O[C@H]5C[C@@H](O)[C@H](O)C(C)O5)[C@H](O)C(C)O4)c(C)c(O)c3c(O)c2C(=O)[C@H]1O[C@H]1C[C@@H](O[C@H]2C[C@@H](O[C@H]3C[C@@H](O)[C@@H](O)C(C)O3)[C@@H](O)C(C)O2)[C@H](O)C(C)O1 (some centres not stated) | 11.7% |
| C[C@]12CC[C@@H]3c4ccc(Oc5nc(N6CC6)nc(N6CC6)n5)cc4CC[C@H]3[C@@H]1CCC2=O | 48.8% |
| CC(=O)Nc1ccc(NC(=O)c2ccc([As](O)O)cc2)cc1 | 92.9% |
| CCC(C)(C)[C@H](NC(=O)[C@H]1CCCCN1C)C(=O)N(C)[C@H](C[C@@H](OC(C)=O)c1nc(C(=O)N[C@@H](Cc2ccccc2)C[C@H](C)C(=O)O)cs1)C(C)C | 17.8% |
